{
  "source": "the OligoGym collection",
  "data": [
    {"biological_target": "FGFR1", "experiment": "pooled miR-30 sensor sort-seq; sequence = guide strand", "conditions": "shRNA", "values": [
      {"sequence": "TGAACTTCACTGTCTTGGCAGC", "sensor-assay potency score (higher = more potent)": -0.906},
      {"sequence": "TTGAAGGTGGGTCTCTGTGAGG", "sensor-assay potency score (higher = more potent)": -0.69},
      {"sequence": "TTTTATAGTAGTCGATGTGGTG", "sensor-assay potency score (higher = more potent)": -0.492},
      {"sequence": "TTGAACTTCACTGTCTTGGCAG", "sensor-assay potency score (higher = more potent)": 0.751},
      {"sequence": "TTACTGGGCTTGTCCATGCGGT", "sensor-assay potency score (higher = more potent)": -0.849},
      {"sequence": "TTACACATGAACTCCACGTTGC", "sensor-assay potency score (higher = more potent)": 0.903},
      {"sequence": "TTCTTTTCCATCTTTTCTGGGG", "sensor-assay potency score (higher = more potent)": -0.274},
      {"sequence": "TTGTGCACAGCCATCTGGCTGT", "sensor-assay potency score (higher = more potent)": -0.135},
      {"sequence": "TAGCGGTGCAGAGTGTGGCTGT", "sensor-assay potency score (higher = more potent)": -0.244}
    ]},
    {"biological_target": "FHOD1", "experiment": "pooled miR-30 sensor sort-seq; sequence = guide strand", "conditions": "shRNA", "values": [
      {"sequence": "TCTGTCTCGGTGATCATGCGTC", "sensor-assay potency score (higher = more potent)": -0.332},
      {"sequence": "TTGTAGATGCTCCTCTCGCTGG", "sensor-assay potency score (higher = more potent)": -0.582},
      {"sequence": "ATGACTGTCAGCATCTCCCCGG", "sensor-assay potency score (higher = more potent)": -0.753},
      {"sequence": "TTGCAGAGCACAATCCTCCAAC", "sensor-assay potency score (higher = more potent)": -0.554},
      {"sequence": "TCGTAGAGCACAAGCTGCGTGC", "sensor-assay potency score (higher = more potent)": -0.434},
      {"sequence": "TTTGTAGATGCTCCTCTCGCTG", "sensor-assay potency score (higher = more potent)": -1.11},
      {"sequence": "TTGTTGATGAGGGTGACCGTGT", "sensor-assay potency score (higher = more potent)": -0.769},
      {"sequence": "TTCTTCGATGTCTCCATCCTCC", "sensor-assay potency score (higher = more potent)": -0.285},
      {"sequence": "TAGCTTCTCAATGCCATCCTTG", "sensor-assay potency score (higher = more potent)": -0.31},
      {"sequence": "TACAAACACCAACAGCAGCTTC", "sensor-assay potency score (higher = more potent)": -0.751},
      {"sequence": "TTCTACAAACACCAACAGCAGC", "sensor-assay potency score (higher = more potent)": -1.07}
    ]},
    {"biological_target": "FH", "experiment": "pooled miR-30 sensor sort-seq; sequence = guide strand", "conditions": "shRNA", "values": [
      {"sequence": "TTACTTGTTGAACATAACCACT", "sensor-assay potency score (higher = more potent)": -1.14},
      {"sequence": "TGGATCAAGACCATAATCCTGG", "sensor-assay potency score (higher = more potent)": 0.098},
      {"sequence": "TTTCCTTTAAGGTTGATCCATT", "sensor-assay potency score (higher = more potent)": -0.612},
      {"sequence": "TTGCTTCACACTGAGTAGGGTT", "sensor-assay potency score (higher = more potent)": -0.374},
      {"sequence": "TTTCCTTTCAAACTTATCCGTT", "sensor-assay potency score (higher = more potent)": -0.472},
      {"sequence": "TTTGCTATCTTCATCAGACTGC", "sensor-assay potency score (higher = more potent)": 0.482},
      {"sequence": "TTAAAGTTCATCGTAGATCTCA", "sensor-assay potency score (higher = more potent)": 0.281},
      {"sequence": "TTTACATTCATATTTGTCTGAG", "sensor-assay potency score (higher = more potent)": -0.0374},
      {"sequence": "TAACACATTTTTAATCATCATT", "sensor-assay potency score (higher = more potent)": -1.28},
      {"sequence": "TTCATCAGCTTGTTGATCCTTT", "sensor-assay potency score (higher = more potent)": 0.529},
      {"sequence": "TATTGCAGCAGCAATGTGCATT", "sensor-assay potency score (higher = more potent)": -0.245},
      {"sequence": "TTGTCTGAGTTCCTGATCCAGT", "sensor-assay potency score (higher = more potent)": -0.75},
      {"sequence": "TCTTAGACCTAGCACATCCTAG", "sensor-assay potency score (higher = more potent)": -0.529},
      {"sequence": "TTCTGTCACACCTCCAATCTTA", "sensor-assay potency score (higher = more potent)": -0.00125},
      {"sequence": "AACATAACCACTAAATTCCTGC", "sensor-assay potency score (higher = more potent)": -0.241},
      {"sequence": "TTCTATTGCAGCAGCAATGTGC", "sensor-assay potency score (higher = more potent)": -0.565},
      {"sequence": "TTTACTTGTTGAACATAACCAC", "sensor-assay potency score (higher = more potent)": 0.162},
      {"sequence": "TATTGCATTAGCAATCTTTGGA", "sensor-assay potency score (higher = more potent)": 0.0448},
      {"sequence": "TATATGAGGATTGAGAGCTGTC", "sensor-assay potency score (higher = more potent)": 0.308},
      {"sequence": "TTACATTCATATTTGTCTGAGT", "sensor-assay potency score (higher = more potent)": 0.037}
    ]}
  ]
}
